# Experimental data: PubChem BioAssay (NCI)
# This is part of a sample that, as a whole, favours compounds with a hit. Of some 83,000 tested, about 20% had one in any assay.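 Results are percent growth after 48 hours of single-concentration exposure. 100 means growth as in untreated cells, lower positive values show inhibition; negative values down to -100 show cell death.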 A number with no mark means an inactive call. Calls of active or inactive are those of the source. How the source made its calls: active means growth percent below 10; inactive means the rest.
# Tests used:
# Experiment in all cases: NCI-60 one-dose screen, 48 h (100 = growth as untreated, 0 = no growth, -100 = all killed)
# Conditions in all cases: 10 µM unless noted
# SR leukemia = tested on: SR leukemia
# RPMI-8226 leukemia = tested on: RPMI-8226 leukemia
# OVCAR-8 ovarian = tested on: OVCAR-8 ovarian
# OVCAR-5 ovarian = tested on: OVCAR-5 ovarian
# OVCAR-4 ovarian = tested on: OVCAR-4 ovarian
# SK-OV-3 ovarian = tested on: SK-OV-3 ovarian
# IGROV1 ovarian = tested on: IGROV1 ovarian
# OVCAR-3 ovarian = tested on: OVCAR-3 ovarian
# HS 578T breast = tested on: HS 578T breast
# NCI/ADR-RES ovarian = tested on: NCI/ADR-RES ovarian
Compound,growth (SR leukemia),growth (RPMI-8226 leukemia),growth (OVCAR-8 ovarian),growth (OVCAR-5 ovarian),growth (OVCAR-4 ovarian),growth (SK-OV-3 ovarian),growth (IGROV1 ovarian),growth (OVCAR-3 ovarian),growth (HS 578T breast),growth (NCI/ADR-RES ovarian)
COc1cnc2c(c1)C(=O)c1c-2n(CCCN2CCN(CCO)CC2)c(=O)c2cc([N+](=O)[O-])ccc12,-12.5% (active),44.6%,52.5%,132%,79.4%,54.8%,74.2%,84.4%,84.9%,111%
Cc1ccc(N(CC(=O)Nc2ccc(S(=O)(=O)N3CCC(N4CCCC4)CC3)cc2)S(=O)(=O)c2ccc(Cl)cc2)cc1,-29.5% (active),-3.71% (active),55.2%,88%,49.2%,96.9%,51%,-22.4% (active),66%,70.2%
CC(=O)Nc1cc(F)cc(C(F)(F)F)c1Cl,101%,105%,105%,96.2%,98.1%,106%,100%,104%,88.2%,96.1%
COc1cc2c(cc1-c1c(C)noc1C)ncc1nc(C3CCC(F)(F)CC3)n([C@@H](C)COC(F)F)c12,24.7%,17.3%,46.1%,61.9%,43.2%,7.59% (active),48.9%,39%,8.57% (active),40.8%
c1ccc(C2Cc3ccccc3C2=NC2CCCCC2)cc1 (centres undefined),91.1%,100%,107%,90.8%,102%,110%,112%,121%,113%,113%
COc1cccc(-c2nn(-c3ccccc3)cc2-c2ccnc(NCCNS(=O)(=O)c3ccc(C(F)(F)F)cc3)c2)c1,-16.1% (active),-4.8% (active),15.7%,24.9%,31.2%,24.5%,28%,7.03% (active),33.9%,16.9%
COC(=O)[C@]12CC[C@@H](C(=O)/C=C/c3cccnc3)[C@@H]1[C@H]1CC[C@@H]3[C@@]4(C)C/C(=C/c5cccnc5)C(=O)C(C)(C)[C@@H]4CC[C@@]3(C)[C@]1(C)CC2,-14.1% (active),-28.7% (active),-34.3% (active),-62.7% (active),-39.2% (active),-23.1% (active),-87.9% (active),-93.2% (active),-49.1% (active),-39.4% (active)
COC(=O)[C@]12CC[C@@H](C)[C@H](C)[C@@H]1C1=CC[C@@H]3[C@@](C)(CC#N)C4=C(C[C@@]3(C)[C@]1(C)CC2)OC[C@]4(C)C=O,2.49% (active),2.46% (active),5.29% (active),-48.3% (active),10%,0.91% (active),22.9%,-59.6% (active),-0.493% (active),-11.3% (active)
COC(=O)[C@]12CC[C@@H](C)[C@H](C)[C@@H]1C1=CC[C@@H]3[C@@]4(C)C[C@@H](O)OC[C@](C)(C=O)C4C(=O)C[C@@]3(C)[C@]1(C)CC2 (some centres undefined),-14.3% (active),-19.3% (active),-4.45% (active),-10.5% (active),18.5%,-0.332% (active),14.7%,-12% (active),16.8%,10.9%
Nc1nc2c(c(=O)[nH]1)C(c1ccc3c(c1)OCO3)C=C(C(=O)O)N2 (centres undefined),103%,129%,106%,114%,103%,118%,111%,123%,106%,109%
O=C1c2cc3c(cc2-c2c1c1ccc(F)cc1c(=O)n2CCCN1CCOCC1)OCO3,4.41% (active),46.1%,47%,78.9%,78.5%,20.1%,77.5%,85.7%,100%,36.6%
CSc1ccc(N(C)c2nc(C)nc3c2CCC3)cc1,1.95% (active),23.5%,12%,33.2%,38.2%,19.5%,31.3%,5.43% (active),29.8%,8.05% (active)
COc1ccc(-c2nc(Nc3ccc(-c4nc5ccccc5[nH]4)cc3)nc(N3CCOCC3)n2)cc1,6.01% (active),-13.8% (active),39.2%,66.3%,59.8%,19.6%,33.7%,5.15% (active),-11.9% (active),34.2%
COc1cccc(-c2nn(-c3ccccc3)cc2-c2ccnc(NCCCNS(=O)(=O)c3ccc(Cl)cc3)c2)c1,7.26% (active),26.6%,37.3%,75.3%,42.8%,60.5%,41.4%,54%,49.9%,35.6%
COc1ccc(C2CC(=O)c3c(nc4ccc(Cl)cc4c3N)C2)cc1 (centres undefined),88.7%,103%,107%,95.4%,102%,117%,99.7%,112%,115%,105%
c1ccc2[nH]c(-c3ccc(Nc4nc(N5CCCCC5)nc(N5CCOCC5)n4)cc3)nc2c1,9.79% (active),2.47% (active),45.7%,73.9%,61.2%,22.5%,51.3%,10.9%,-12.6% (active),45.6%
Cc1csc(Nc2nc(-c3cccc(Br)c3)nc(C(Cl)(Cl)Cl)n2)n1,67.7%,35.8%,75.6%,69.9%,76.8%,76.1%,91.9%,14.9%,59.6%,60.4%
C=C1C(=O)O[C@H]2[C@H]1CC/C(Cn1cc(-c3ccc(OC)cc3)nn1)=C\CC[C@@]1(C)O[C@@H]21,-10.8% (active),-33.3% (active),-51% (active),17.2%,27.4%,120%,-51.1% (active),-83.9% (active),75.6%,24.7%
C=C(C)[C@@H]1CC[C@]2(C(=O)O)CC[C@]3(C)[C@H](CC[C@@H]4[C@@]5(C)C/C(=C/c6cccc(I)c6)C(=O)C(C)(C)[C@@H]5CC[C@]43C)[C@@H]12,24%,9.91% (active),20.5%,81.3%,3.26% (active),24.2%,47.6%,5.15% (active),43.9%,31.5%
CC1(C)C(=O)/C(=C\c2ccccn2)C[C@]2(C)[C@H]3CC[C@@H]4[C@@H](C(=O)/C=C/c5ccccn5)CC[C@@]4(C)[C@]3(C)CC[C@@H]12,3.7% (active),-5.71% (active),15.5%,-21.7% (active),-1.54% (active),35.1%,-52% (active),-69% (active),15.1%,0.68% (active)
COc1ccc2c(c1)C(Br)=C(CCO)C2c1ccccc1 (centres undefined),112%,40.7%,86.1%,78%,87.3%,78.1%,83.5%,26%,35.7%,65.1%
C[Si](C)(C)Cc1ccccc1,143%,71.6%,107%,94.1%,113%,112%,125%,–,–,105%
CC1(C)C=CC[C@]2(C)[C@H]3CC[C@@H]4[C@H]5[C@H](C(=O)/C=C/c6cccnc6)CC[C@]5(CO)CC[C@@]4(C)[C@]3(C)CC[C@@H]12,-26.9% (active),-18.5% (active),-11.7% (active),-74.3% (active),-14.5% (active),-46.6% (active),-54.5% (active),–,-42.9% (active),-32.2% (active)
Nc1ccc(Br)cn1,98.9%,101%,102%,93%,101%,103%,110%,–,99.5%,103%
Brc1cnc2[nH]cc(-c3nnc(-c4ccccc4)o3)c2c1,68.5%,85%,84.7%,96.5%,71.3%,–,41.2%,70.2%,79.2%,80%
Cc1cccc(C)c1NC(=O)CSC(=S)N1CCCCC1,101%,104%,105%,101%,106%,110%,90.7%,103%,–,103%
